“And” between values parts separate entries of the source, which are not always exact repeats. Identical values can stand only once. Inconclusive results are not listed. Some structures have more than one record in an assay (separate samples or runs), and their calls can disagree. The source made the active and inactive calls. How the source made its calls, unless noted: active means hit-call score of the fitted dose curve at least 0.9, where 1 is the maximum; inactive means score below 0.9.
Tests used:
CD69, CD69 (gene 969) = experiment: BSK_LPS_CD69: BioMAP Diversity Plus: LPS Assay for CD69 Biomarker Activity (AID 2284303); conditions: primary human HUVEC with PBMC
Procedure, shortened: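 Human umbilical vein endothelial cells co-cultured with PBMC under LPS stimulation, chemical exposure 24 h; cell-surface CD69 measured by ELISA and fitted in the positive direction versus DMSO.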

[1] = IUF_NPC2a_radial_glia_migration_72hr: Leibniz Research Institute for Environmental Medicine (IUF) 72-hour Neural Progenitor Cell Migration Assay for Radial Glia Migration (NPC2a) (AID 2284299)
Procedure, shortened: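 Human fetal neural progenitor spheres (0.3 mm) plated on poly-D-lysine/laminin in N2 differentiation medium and exposed from day 0 at 7 concentrations; radial glia migration distance from sphere edge measured at 72 h on brightfield images, mean of four directions, vs DMSO.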

[2] = IUF_NPC2b_neuronal_migration_120hr: Leibniz Research Institute for Environmental Medicine (IUF) 120-hour Neural Progenitor Cell Migration Assay for Neuron Migration (NPC2b) (AID 2284300)
Procedure, shortened: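 Fetal human NPC spheres migrate on PDL/laminin during 120 h compound treatment; neuronal migration distance, glia-normalized, scored versus DMSO control.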

[3] = IUF_NPC3_neuronal_differentiation_120hr: Leibniz Research Institute for Environmental Medicine (IUF) 120-hour Neuronal Differentiation Assay (NPC3) (AID 2284301)
Procedure, shortened: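 Human fetal (GW 16-19) neural progenitor spheres (0.3 mm) plated on poly-D-lysine/laminin in N2 differentiation medium, exposed 120 h at 37C with half-medium renewal day 3; 7 concentrations. TUBB3+ cells as % of Hoechst nuclei, CNN-identified; DMSO baseline.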

[4] = IUF_NPC4_neurite_length_120hr: Leibniz Research Institute for Environmental Medicine (IUF) 120-hour Neuronal Morphology Assay for Neurite Length (NPC4) (AID 2284302)
Procedure, shortened: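 Human fetal neural progenitor spheres (0.3 mm) plated on poly-D-lysine/laminin in N2 differentiation medium, exposed from day 0 for 120 h with half-medium refresh at day 3, 37C. Mean neurite length (um) of TUBB3-positive neurons from skeletonized immunostaining images; DMSO ≤0.1%.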

[5] = IUF_NPC5_oligodendrocyte_differentiation_120hr: Leibniz Research Institute for Environmental Medicine (IUF) 120-hour Oligodendrocyte Differentiation Assay (NPC5) (AID 2284304; active means hit-call score of the fitted dose curve at least 0.9, where 1 is the maximum;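 further: primary human fetal neural progenitor spheres plated to migrate and differentiate; share of O4-positive cells among Hoechst nuclei found by CNN image analysis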)
Procedure, shortened: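 After plating on poly-D-lysine/laminin, fetal-derived hNPC spheres differentiated for 120 h at 37C in compound-containing N2 medium, refreshed by half on day 3. O4 immunostaining over Hoechst nuclei in the migration zone gave oligodendrocyte percentage relative to DMSO.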

[6] = IUF_NPC4_neurite_area_120hr: Leibniz Research Institute for Environmental Medicine (IUF) 120-hour Neuronal Morphology Assay for Neurite Area (NPC4) (AID 2284305; active means hit-call score of the fitted dose curve at least 0.9, where 1 is the maximum)
Procedure, shortened: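 Human fetal neural progenitor spheres (0.3 mm) plated on poly-D-lysine/laminin in N2 differentiation medium, exposed 120 h (7 concentrations, DMSO ≤0.1%, half-medium refresh day 3). Fixed, TUBB3 immunostained; mean neurite area per neuron by Omnisphero skeletonization.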

[7] = IUF_NPC2-5_cytotoxicity_72hr: Cytotoxicity Assessment at 72 hours in the Leibniz Research Institute for Environmental Medicine (IUF) Neural Progenitor Cell Migration and Differentiation Assay for Cytotoxicity (NPC2-5) (AID 2284306; active means hit-call score of the fitted dose curve at least 0.9, where 1 is the maximum;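 further: LDH release into supernatant measured by resorufin fluorescence marking membrane damage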)
Procedure, shortened: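 Human fetal primary neural progenitor spheres (0.3 mm) plated on poly-D-lysine/laminin in N2 differentiation medium, exposed from day 0 at 37C. LDH-dependent resazurin-to-resorufin fluorescence in supernatant at 72 h; 7 concentrations, DMSO at most 0.1%.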

[8] = IUF_NPC2-5_cytotoxicity_120hr: Cytotoxicity Assessment at 120 hours in the Leibniz Research Institute for Environmental Medicine (IUF) Neural Progenitor Cell Migration and Differentiation Assay (NPC2-5) (AID 2284307; active means hit-call score of the fitted dose curve at least 0.9, where 1 is the maximum;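 on AC50: LDH released into supernatant as membrane damage marker via resorufin fluorescence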)
Procedure, shortened: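 Membrane-integrity loss is quantified by LDH in supernatant after five days of exposure of migrating, differentiating human fetal NPC spheres; seven serially diluted concentrations are tested with DMSO kept at or below 0.1%.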

[9] = IUF_NPC2-5_cell_number_120hr: Cell Number Assessment at 120 hours in the Leibniz Research Institute for Environmental Medicine (IUF) Neural Progenitor Cell Migration and Differentiation Assay (NPC2-5) (AID 2284308);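 further: count of Hoechst-stained nuclei in migration zone around plated human neural progenitor spheres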
Procedure, shortened: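 Seven-point serial dilutions plus solvent control were applied to plated 0.3 mm hNPC spheres at differentiation start, with medium half-replaced at day 3. Nuclei positive for Hoechst in the migration zone were enumerated at 120 h.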

## C=CC(=O)OCCC(F)(F)C(F)(F)C(F)(F)C(F)(F)C(F)(F)C(F)(F)C(F)(F)C(F)(F)F
CD69, CD69 (gene 969)
  outcome: inactive

## O=C(CC(=O)C(F)(F)C(F)(F)C(F)(F)F)c1cccs1
CD69, CD69 (gene 969)
  outcome: inactive

## O=C(CCCN1CCC(O)(c2ccc(Cl)cc2)CC1)c1ccc(F)cc1
[1]
  outcome: inactive
[2]
  outcome: inactive
[3]
  outcome: inactive
[4]
  outcome: inactive
[5]
  AC50: 3.35 µM (active)
[6]
  outcome: inactive
[7]
  outcome: inactive
[8]
  AC50: 1.98 µM (active)
[9]
  outcome: inactive

## CN(CCO)S(=O)(=O)C(F)(F)C(F)(F)C(F)(F)C(F)(F)C(F)(F)C(F)(F)C(F)(F)C(F)(F)F
CD69, CD69 (gene 969)
  outcome: inactive

## CC(=O)Nc1ccc(O)cc1
[1]
  outcome: inactive
[2]
  outcome: inactive
[3]
  outcome: inactive
[4]
  outcome: inactive
[5]
  outcome: inactive
[6]
  outcome: inactive
[7]
  outcome: inactive
[8]
  outcome: inactive
[9]
  outcome: inactive

## CCCCCCCCCCCC
CD69, CD69 (gene 969)
  AC50: 30.1 µM (active)
  outcome: inactive

## O=C1NS(=O)(=O)c2ccccc21
[1]
  outcome: inactive
[2]
  outcome: inactive
[3]
  outcome: inactive
[4]
  outcome: inactive
CD69, CD69 (gene 969)
  outcome: inactive
[5]
  outcome: inactive
[6]
  outcome: inactive
[7]
  outcome: inactive
[8]
  outcome: inactive
[9]
  outcome: inactive

## CN(Cc1cnc2nc(N)nc(N)c2n1)c1ccc(C(=O)N[C@@H](CCC(=O)O)C(=O)O)cc1
CD69, CD69 (gene 969)
  outcome: inactive

## O=C(O)CCC(F)(F)C(F)(F)C(F)(F)C(F)(F)C(F)(F)C(F)(F)F
CD69, CD69 (gene 969)
  outcome: inactive

## Oc1c(Cl)cc(Cl)cc1Sc1cc(Cl)cc(Cl)c1O
CD69, CD69 (gene 969)
  AC50: 24.3 µM (active) and 27.4 µM (active)

## OCC(F)(F)C(F)(F)C(F)(F)C(F)(F)C(F)(F)C(F)(F)C(F)(F)C(F)(F)C(F)(F)C(F)(F)C(F)(F)F
CD69, CD69 (gene 969)
  outcome: inactive

## O=C(O)C(F)(F)OC(F)(F)C(F)(F)OC(F)(F)C(F)(F)OC(F)(F)C(F)(F)C(F)(F)C(F)(F)F
CD69, CD69 (gene 969)
  AC50: 39.9 µM (active) and 41.2 µM (active)

Reference: PubChem BioAssay (EPA / NIEHS)
